Results reported in a collection of fitness landscapes (doi:10.1016/j.celrep.2020.107928).
In all, about 81,000 sequences were measured (“one-hybrid fitness for binding NBS DNA”: median about -0.1, highest 2% from about 0.36 on). The sample holds the highest values, similar sequences and a random draw of the others, so the mix is not that of the screen.

B1: Caulobacter ParB omega fusion; a variant is named by its letters at X, in order, B8GW30 (parent)
chain: MESVVVGEPGMSEGRRGLGRGLSALLGEVDAAPAQAPGEQLGGSREAPIEILQRNPDQPRRTFREEDLEDLSNSIREKGVLQPILVRPSPDTAGEYQIVAGERAWRAAQRAGLKTVPIMVRELDDLAVLEIGIIENVQRADLNVLEEALSYKVLMEKFERTQENIAQTIGKSXSHVANXMRLLXLPDEVQSYLVSGELTAXHARAIAAAADPVALAKQIIEGGLSVRETEALARKAPNLSAGKSKGGRPPRVKDTDTQALESDLSSVLGLDVSIDHRGSTGTLTITYATLEQLDDLCNRLTRGI

Variants of: B1
Experiment: one-hybrid fitness for binding NBS DNA (the Noc-binding site; scaled: cognate 1, non-cognate 0); higher = stronger binding
Conditions: with NBS DNA site
Procedure, shortened: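 On M9-minus-histidine containing 0.1 mM IPTG and 5 mM 3-AT, E. coli USO cells with a HIS3 reporter, site 19 bp from the promoter, grew 48 hours at 37°C to select Caulobacter ParB libraries randomised at four specificity codons. Plasmids from before and after were Illumina-sequenced, with three replicate libraries pooled and variants under 10 reads left out. Fitness is the log change in variant-to-wild-type read ratio, rescaled against cognate and non-cognate.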

Variant | one-hybrid fitness for binding NBS DNA
YEPF | ≤ 0.2
HTTL | ≤ 0.2
YPNR | ≤ 0.2
EHEC | ≤ 0.2
THMK | ≤ 0.2
KPGR | ≤ 0.2
KCHR | ≤ 0.2
KRWR | 0.578
DRQR | ≤ 0.2
KSHR | ≤ 0.2
KPWR | ≤ 0.2
KSWR | ≤ 0.2
KRQR | 0.552
KRHR | 0.616
KRGR | 0.557
KCQR | ≤ 0.2
KCGR | ≤ 0.2
NSRQ | ≤ 0.2
TYKN | ≤ 0.2
HHDR | ≤ 0.2
DNHG | ≤ 0.2
DRLR | ≤ 0.2
KSER | ≤ 0.2
KRDR | 0.336

Variant | one-hybrid fitness for binding NBS DNA
KRSR | 0.561
KRER | 0.368
KCNR | 0.223
KCER | ≤ 0.2
KRLR | 0.456
KCSR | ≤ 0.2
KRNR | 0.661
NRSR | ≤ 0.2
KCLR | ≤ 0.2
IRGF | ≤ 0.2
RLMT | 0.335
QCPH | ≤ 0.2
TMHT | ≤ 0.2
KRRD | ≤ 0.2
KRRR | 0.787
KCCR | ≤ 0.2
KRPR | 0.239
KRYR | 0.545
KCYR | ≤ 0.2
NRCR | ≤ 0.2
KRIR | 0.378
KPYR | ≤ 0.2
KCIR | ≤ 0.2
KRCR | 0.55

Variant | one-hybrid fitness for binding NBS DNA
KRRK | 0.319
GERG | ≤ 0.2
HQHR | ≤ 0.2
VMTL | ≤ 0.2
CRHA | ≤ 0.2
HMKG | ≤ 0.2
THLW | ≤ 0.2
GMMA | ≤ 0.2
QRVE | ≤ 0.2
QCKE | 0.297
QTDE | ≤ 0.2
QRYE | 0.207
QTKE | 0.378
QPRE | ≤ 0.2
QSRE | 0.22
QTVE | ≤ 0.2
QCRE | 0.369
QTYE | ≤ 0.2
QTRE | 0.405
QRKE | 0.368
DNPC | ≤ 0.2
TLCS | ≤ 0.2
AKQC | ≤ 0.2
YPSA | ≤ 0.2

Variant | one-hybrid fitness for binding NBS DNA
VEHK | ≤ 0.2
IPPG | ≤ 0.2
NQDG | ≤ 0.2
HSKR | ≤ 0.2
CSCG | ≤ 0.2
RDNI | ≤ 0.2
RVSD | ≤ 0.2
RVSS | 0.39
RVSC | ≤ 0.2
RVST | 0.463
RVSN | ≤ 0.2
RVSH | ≤ 0.2
RVSF | ≤ 0.2
RVSR | 0.439
RVSP | ≤ 0.2
TKDA | ≤ 0.2
NVIT | ≤ 0.2
NCKE | ≤ 0.2
GYMR | ≤ 0.2
VACG | ≤ 0.2
GAQH | ≤ 0.2
LKVD | ≤ 0.2
RKFQ | ≤ 0.2
RPFR | ≤ 0.2

Variant | one-hybrid fitness for binding NBS DNA
RKFK | ≤ 0.2
RKFR | 0.443
RCFR | 0.376
RKAN | ≤ 0.2
RKAR | 0.597
RKAH | 0.322
RFFR | ≤ 0.2
PSEM | ≤ 0.2
VQGT | ≤ 0.2
EMAT | ≤ 0.2
MADF | ≤ 0.2
PISS | ≤ 0.2
CTLV | ≤ 0.2
YGYV | ≤ 0.2
RTVD | ≤ 0.2
RTVT | 0.393
RTKT | 0.724
RTKC | 0.31
RTVK | ≤ 0.2
RTKQ | 0.356
EDMY | ≤ 0.2
WWLN | ≤ 0.2
RCEN | ≤ 0.2
DHID | ≤ 0.2

Variant | one-hybrid fitness for binding NBS DNA
PMHC | ≤ 0.2
TEPL | ≤ 0.2
PAKT | ≤ 0.2
PFVA | ≤ 0.2
GVMR | ≤ 0.2
QQVN | ≤ 0.2
QQVP | ≤ 0.2
QQKF | 0.356
QQKT | 0.811
QQVT | 0.393
KQKT | 0.222
DFWV | ≤ 0.2
PKQR | ≤ 0.2
TNGR | ≤ 0.2
DAAG | ≤ 0.2
CWHR | ≤ 0.2
QLGT | 0.369
QLGS | 0.322
QTGQ | 0.27
QTGY | 0.312
QSGN | ≤ 0.2
QSGT | 0.385
QAGN | ≤ 0.2
QTGT | 0.64

Variant | one-hybrid fitness for binding NBS DNA
QSGD | ≤ 0.2
QAGS | 0.342
QLGH | ≤ 0.2
QAGT | 0.37
DRLC | ≤ 0.2
AHIW | ≤ 0.2
CMMG | ≤ 0.2
SQTP | ≤ 0.2
CRSF | ≤ 0.2
KPEL | ≤ 0.2
QIGT | 0.331
QHGP | ≤ 0.2
QCGT | 0.558
QHGT | 0.385
QHGS | 0.343
QPGT | ≤ 0.2
LTNG | ≤ 0.2
SHCL | ≤ 0.2
DTQK | ≤ 0.2
GMQY | ≤ 0.2
SYPN | ≤ 0.2
QRIS | 0.546
QRIH | 0.335
QRPD | ≤ 0.2

Variant | one-hybrid fitness for binding NBS DNA
QRPP | ≤ 0.2
QRPS | 0.461
QRIN | ≤ 0.2
TLDA | ≤ 0.2
VTHW | ≤ 0.2
PTMM | ≤ 0.2
REHM | ≤ 0.2
TEDC | ≤ 0.2
MFLM | ≤ 0.2
WPQL | ≤ 0.2
QDTP | ≤ 0.2
SAMV | ≤ 0.2
RPKA | ≤ 0.2
RTKA | 0.479
RKVA | ≤ 0.2
RKWA | 0.249
RCKA | 0.423
RTPA | ≤ 0.2
RSKA | 0.343
RTVA | ≤ 0.2
RIKA | 0.327
RKKA | 0.514
RRKA | 0.712
RFKA | ≤ 0.2

Variant | one-hybrid fitness for binding NBS DNA
VDGR | ≤ 0.2
KWPI | ≤ 0.2
RNIK | ≤ 0.2
VKTS | ≤ 0.2
LYFR | ≤ 0.2
CLSP | ≤ 0.2
QWKS | ≤ 0.2
SAIE | ≤ 0.2
RCVA | ≤ 0.2
RRVA | 0.571
RSVA | ≤ 0.2
SFPF | ≤ 0.2
CLCS | ≤ 0.2
HDRG | ≤ 0.2
PCMM | ≤ 0.2
QSNH | 0.273
QMDS | ≤ 0.2
QANP | ≤ 0.2
QADS | ≤ 0.2
QSNS | 0.421
QHDS | ≤ 0.2
QSDS | ≤ 0.2
QANS | 0.392
QMNS | 0.458

Variant | one-hybrid fitness for binding NBS DNA
QHNS | 0.419
QHNN | ≤ 0.2
QMNP | ≤ 0.2
KNIF | ≤ 0.2
WQYS | ≤ 0.2
YNRS | ≤ 0.2
VAGY | ≤ 0.2
ITFA | ≤ 0.2
TSRF | ≤ 0.2
KQID | ≤ 0.2
QLNP | ≤ 0.2
QINS | 0.329
QPNS | ≤ 0.2
QLNS | 0.385
QCNS | 0.534
QLDS | ≤ 0.2
CAVL | ≤ 0.2
QPVQ | 0.598
QSVQ | 0.291
QRKQ | 0.492
QPKQ | ≤ 0.2
QSKQ | 0.351
QRVQ | 0.511
QRPQ | ≤ 0.2

Variant | one-hybrid fitness for binding NBS DNA
QWKF | ≤ 0.2
LTYT | ≤ 0.2
THMS | ≤ 0.2
QFPN | ≤ 0.2
GTPY | ≤ 0.2
EAGR | ≤ 0.2
MHRT | ≤ 0.2
RVTH | ≤ 0.2
RVTY | ≤ 0.2
RVTR | 0.429
RVTS | 0.392
RVTM | ≤ 0.2
RVTP | ≤ 0.2
RVTT | 0.449
RVTN | ≤ 0.2
RVTD | ≤ 0.2
LTHY | ≤ 0.2
RNVL | ≤ 0.2
GFEG | ≤ 0.2
DLLN | ≤ 0.2
QAYR | 0.464
MAYR | ≤ 0.2
QAHQ | ≤ 0.2
QAHR | 0.541

Variant | one-hybrid fitness for binding NBS DNA
QAIR | 0.308
QAGD | ≤ 0.2
MARR | 0.414
QAGR | 0.525
QAPR | 0.275
QAGH | ≤ 0.2
MARN | ≤ 0.2
QAHD | ≤ 0.2
PHID | ≤ 0.2
SLRF | ≤ 0.2
CMGR | ≤ 0.2
NAWR | ≤ 0.2
STPW | ≤ 0.2
CRAL | ≤ 0.2
FGKT | ≤ 0.2
GADW | ≤ 0.2
KKET | ≤ 0.2
MDLY | ≤ 0.2
QARP | 0.24
QARD | 0.23
QARR | 0.973
AKDS | ≤ 0.2
LERS | ≤ 0.2
RRRQ | 0.401

Variant | one-hybrid fitness for binding NBS DNA
RPVQ | 0.397
RCKQ | 0.254
RFVQ | ≤ 0.2
RRVQ | 0.428
RRKQ | 0.436
RSVQ | ≤ 0.2
RCVQ | 0.215
RKVQ | ≤ 0.2
RRYQ | 0.207
RRDQ | 0.241
RSKQ | ≤ 0.2
GWHC | ≤ 0.2
VAYS | ≤ 0.2
MTCD | ≤ 0.2
DSMI | ≤ 0.2
KMGG | ≤ 0.2
CFTM | ≤ 0.2
YTCL | ≤ 0.2
